Assay results: PubChem BioAssay (NCI)
This is part of a sample that, as a whole, favours compounds with a hit. Of some 83,000 tested, about 20% had one in any assay.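 For each line, cells grew in 96-well plates with the test compound present at a single concentration for 48 hours.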 Active and inactive are the calls of the source. The calls were made as follows: active = growth percent below 10; inactive = the rest.

How the values were obtained:
Assay in all cases: NCI-60 one-dose screen, 48 h (100 = growth as untreated, 0 = no growth, -100 = all killed)
Conditions in all cases: 10 µM unless noted
[1] = tested on: HCT-15 colon
[2] = tested on: HT29 colon
[3] = tested on: SNB-75 CNS
[4] = tested on: SNB-19 CNS
[5] = tested on: U251 CNS
[6] = tested on: PC-3 prostate
[7] = tested on: SK-MEL-5 melanoma
[8] = tested on: LOX IMVI melanoma
[9] = tested on: SK-MEL-28 melanoma
[10] = tested on: SK-MEL-2 melanoma
[11] = tested on: EKVX NSCLC
[12] = tested on: SN12C renal
[13] = tested on: UO-31 renal
[14] = tested on: TK-10 renal
[15] = tested on: ACHN renal
[16] = tested on: CAKI-1 renal
[17] = tested on: A498 renal
[18] = tested on: MOLT-4 leukemia
[19] = tested on: CCRF-CEM leukemia
[20] = tested on: UACC-62 melanoma

Measured: growth

Cn1c(N2NC(=O)C(N=Nc3ccc(S(N)(=O)=O)cc3)C2=O)nc(-c2ccco2)c(C#N)c1=O (stereo not given)
inactive: [1] 61.7% | [2] 85.3% | [3] 64.5% | [4] 99.7% | [5] 96.9% | [6] 82.9% | [7] 98% | [8] 76.8% | [9] 102% | [10] 117% | [11] 107% | [12] 92.6% | [13] 63.2% | [14] 131% | [15] 81.6% | [16] 69.8% | [17] 122%
active: [18] 4.74%

CCc1ccc(CNc2ccc(N3CCOCC3)c(C(=O)O)c2)cc1
inactive: [1] 104% | [2] 96.4% | [3] 99.2% | [4] 107% | [5] 103% | [6] 106% | [7] 102% | [8] 96.8% | [9] 107% | [11] 98.3% | [12] 108% | [13] 89.5% | [14] 94% | [15] 103% | [16] 97.2% | [19] 102% | [18] 99.2%

COc1cc(/C=C/C(=O)c2nc3cc(F)ccc3nc2C)cc(OC)c1OC
active: [19] -4.9% | [18] -18.6%
inactive: [1] 48.1% | [2] 68.5% | [3] 89.9% | [4] 77.9% | [5] 36.7% | [6] 68.1% | [20] 62.2% | [8] 20.8% | [9] 61.3% | [10] 64.6% | [11] 201% | [12] 66.1% | [13] 61.1% | [14] 103% | [15] 87.3% | [16] 106% | [17] 98%

COC(=O)C1=C(C(=O)ON)[C@@H]2C=C[C@@]1([C@@H](Cc1ccccc1)Nc1ccccc1)O2
active: [1] -47.6% | [14] -23.4% | [15] -95.5% | [19] -13.5% | [18] 7.55%
inactive: [2] 57.7% | [3] 108% | [4] 104% | [5] 92.2% | [6] 101% | [20] 90% | [8] 77.7% | [9] 73.3% | [10] 94% | [11] 97.7% | [12] 81.5% | [13] 71.1% | [16] 86%

CCOC(=O)Nc1ccc(-c2ccc3c(c2)NC(=O)/C3=C\c2ccc[nH]2)cc1
inactive: [1] 84.6% | [2] 105% | [3] 89% | [4] 99.3% | [5] 87.9% | [6] 101% | [20] 101% | [8] 97.2% | [9] 111% | [10] 114% | [11] 30.8% | [12] 102% | [13] 72.6% | [14] 77% | [15] 100% | [16] 93.7% | [19] 98.3% | [18] 98.8%

CN1[C@@H]2CC[C@H]1/C(=C\c1ccccc1)C(=O)/C2=C/c1ccccc1
inactive: [1] 27.9% | [2] 10.9% | [3] 26.4% | [4] 47.1% | [5] 16.6% | [6] 36.8% | [20] 26.6% | [8] 19.7% | [9] 70.9% | [10] 60.7% | [11] 69.4% | [12] 36.8% | [13] 55.4% | [14] 74.9% | [15] 42% | [16] 41.3% | [17] 71.7% | [19] 16.1% | [18] 14.9%

O=C(CCN1CCCC1)Nc1ccc2c(Nc3ccc(F)cc3)c3ccccc3nc2c1
inactive: [3] 16.3% | [4] 13.8% | [20] 21.5% | [10] 49% | [11] 47.5%
active: [1] -31.9% | [2] 4.15% | [5] -42.1% | [6] 8.99% | [8] -61.2% | [9] -40.8% | [13] -89.1% | [14] -20.1% | [15] -13.3% | [16] -75.9% | [19] -17.8% | [18] -9.71%

CCN1CCN(CCNc2nccc(-c3c(-c4cccc(OC)c4)nc4occn34)n2)S1(=O)=O
inactive: [1] 102% | [2] 50.3% | [3] 112% | [4] 113% | [5] 113% | [6] 96.9% | [20] 27.5% | [8] 76.6% | [9] 47.3% | [10] 93.6% | [11] 90.9% | [12] 95.6% | [13] 91.9% | [14] 128% | [15] 84.9% | [16] 78.1% | [19] 117% | [18] 89%

Cc1ccc(NS(=O)(=O)c2ccc(-c3cnc(C4CC4)o3)cc2)cc1C(F)(F)F
inactive: [1] 35.2% | [2] 28.5% | [3] 46.6% | [4] 61% | [6] 68.1% | [7] 49% | [20] 47.3% | [8] 55.9% | [9] 64.1% | [10] 84.8% | [11] 75.3% | [12] 88.6% | [13] 58% | [14] 93.7% | [15] 76.4% | [16] 42.7% | [17] 47% | [19] 56.8%

COc1ccc(/C=C2\COc3ccc(-c4ccccc4)cc3C2=O)c(OC)c1
inactive: [1] 84.3% | [2] 76.7% | [3] 65.5% | [4] 103% | [5] 84.6% | [6] 78.2% | [20] 74.1% | [8] 79% | [9] 108% | [10] 101% | [11] 161% | [12] 83.8% | [13] 86.2% | [14] 94.8% | [15] 93% | [16] 116% | [17] 128% | [19] 71.2% | [18] 57.9%

CCCCCC(=O)Oc1ccc(/C(=C(\C)c2ccccc2)c2ccc(OCCN3CCCCC3)cc2)cc1
inactive: [1] 58.5% | [3] 92% | [4] 89.6% | [5] 71.7% | [6] 72.2% | [20] 91% | [8] 84% | [9] 71.4% | [10] 81.3% | [11] 93.7% | [12] 79.5% | [13] 59.8% | [14] 85.1% | [15] 96.2% | [16] 88.6% | [19] 85.1% | [18] 63.7%
active: [2] 8.87%

CCN(CC)CCOc1ccc(NC(=O)C(C(C)C)N2C(=O)/C(=C/c3ccc(Br)cc3)SC2=S)cc1 (stereo not given)
active: [1] -40.9% | [2] -5.87% | [19] -16.7% | [18] 3.96%
inactive: [3] 66% | [4] 57.6% | [5] 71.7% | [6] 64.5% | [20] 95.3% | [8] 62.9% | [9] 89% | [10] 101% | [11] 90% | [12] 73.3% | [13] 74.5% | [14] 95.6% | [15] 62.1% | [16] 81% | [17] 99.5%

CCOC(=O)c1cc(C(=O)c2ccc(OC)cc2)n2ccc(/C=C/c3cc[n+](CC(=O)c4ccc(OC)cc4)cc3)cc12
inactive: [1] 85.9% | [2] 16.5% | [3] 57.9% | [4] 31.3% | [5] 53.5% | [6] 64.1% | [20] 99.5% | [8] 25.4% | [10] 100% | [11] 87.8% | [12] 56.2% | [13] 72.7% | [14] 91.7% | [15] 70.2% | [16] 81.8% | [17] 67.6% | [18] 49.8%
active: [19] -22.5%

Cc1cccc(NC(=O)Nc2ccc(-c3ccc4c(c3)NC(=O)/C4=C\c3ccc[nH]3)cc2)c1
inactive: [1] 66.9% | [2] 99.4% | [3] 81.7% | [4] 90.2% | [5] 74.7% | [6] 94% | [20] 98.1% | [8] 78.7% | [9] 95.9% | [10] 111% | [11] 46.5% | [12] 100% | [13] 70.3% | [14] 93.3% | [15] 91.1% | [16] 82.6% | [19] 30.1% | [18] 53.8%

CN1CCN(c2ccc(NC3=C(Cl)C(=O)c4ncccc4C3=O)cc2C(F)(F)F)CC1
inactive: [2] 78.3% | [3] 96.9% | [4] 101% | [5] 88.6% | [6] 62.9% | [20] 87% | [9] 76.9% | [11] 110% | [12] 93.9%
active: [1] -47% | [8] -56.2% | [13] -80.4% | [14] -65.9% | [15] -56.2% | [16] -95.6% | [19] -1.56% | [18] 1.95%

N#C/C(=C\c1ccc([N+](=O)[O-])s1)c1nc2cc(Br)ccc2s1
inactive: [2] 21.8% | [3] 12% | [20] 17% | [9] 12% | [17] 109%
active: [1] -52.1% | [4] 7.78% | [5] -20.5% | [6] -49% | [8] -54.1% | [10] -41.1% | [11] -30.8% | [12] -30.1% | [13] -52.1% | [14] 4.33% | [15] -56.8% | [16] -2.73% | [19] -19.5% | [18] -18.8%
